Laboratory results from ChEMBL document CHEMBL3988442, “University of Dundee, Small-Polar-MMV Screening Library” (2021).
Hit rate of the full screen: of about 67,000 compounds, about 300 (0.45%) showed an effect of 50% or more. For the sample, strong results were picked, then their nearest neighbours and some compounds at random.

molecular target: Polyketide synthase Pks13 (Mycobacterium tuberculosis (strain ATCC 25618 / H37Rv)) (UniProt I6X8D2); assay: Mycobacterium tuberculosis Polyketide synthase 13 Thioesterase (PKS13); format: functional; design: scale not given: in the data most compounds retested in dose-response had high values; details: 30 µM
Sequence (I6X8D2 whole entry): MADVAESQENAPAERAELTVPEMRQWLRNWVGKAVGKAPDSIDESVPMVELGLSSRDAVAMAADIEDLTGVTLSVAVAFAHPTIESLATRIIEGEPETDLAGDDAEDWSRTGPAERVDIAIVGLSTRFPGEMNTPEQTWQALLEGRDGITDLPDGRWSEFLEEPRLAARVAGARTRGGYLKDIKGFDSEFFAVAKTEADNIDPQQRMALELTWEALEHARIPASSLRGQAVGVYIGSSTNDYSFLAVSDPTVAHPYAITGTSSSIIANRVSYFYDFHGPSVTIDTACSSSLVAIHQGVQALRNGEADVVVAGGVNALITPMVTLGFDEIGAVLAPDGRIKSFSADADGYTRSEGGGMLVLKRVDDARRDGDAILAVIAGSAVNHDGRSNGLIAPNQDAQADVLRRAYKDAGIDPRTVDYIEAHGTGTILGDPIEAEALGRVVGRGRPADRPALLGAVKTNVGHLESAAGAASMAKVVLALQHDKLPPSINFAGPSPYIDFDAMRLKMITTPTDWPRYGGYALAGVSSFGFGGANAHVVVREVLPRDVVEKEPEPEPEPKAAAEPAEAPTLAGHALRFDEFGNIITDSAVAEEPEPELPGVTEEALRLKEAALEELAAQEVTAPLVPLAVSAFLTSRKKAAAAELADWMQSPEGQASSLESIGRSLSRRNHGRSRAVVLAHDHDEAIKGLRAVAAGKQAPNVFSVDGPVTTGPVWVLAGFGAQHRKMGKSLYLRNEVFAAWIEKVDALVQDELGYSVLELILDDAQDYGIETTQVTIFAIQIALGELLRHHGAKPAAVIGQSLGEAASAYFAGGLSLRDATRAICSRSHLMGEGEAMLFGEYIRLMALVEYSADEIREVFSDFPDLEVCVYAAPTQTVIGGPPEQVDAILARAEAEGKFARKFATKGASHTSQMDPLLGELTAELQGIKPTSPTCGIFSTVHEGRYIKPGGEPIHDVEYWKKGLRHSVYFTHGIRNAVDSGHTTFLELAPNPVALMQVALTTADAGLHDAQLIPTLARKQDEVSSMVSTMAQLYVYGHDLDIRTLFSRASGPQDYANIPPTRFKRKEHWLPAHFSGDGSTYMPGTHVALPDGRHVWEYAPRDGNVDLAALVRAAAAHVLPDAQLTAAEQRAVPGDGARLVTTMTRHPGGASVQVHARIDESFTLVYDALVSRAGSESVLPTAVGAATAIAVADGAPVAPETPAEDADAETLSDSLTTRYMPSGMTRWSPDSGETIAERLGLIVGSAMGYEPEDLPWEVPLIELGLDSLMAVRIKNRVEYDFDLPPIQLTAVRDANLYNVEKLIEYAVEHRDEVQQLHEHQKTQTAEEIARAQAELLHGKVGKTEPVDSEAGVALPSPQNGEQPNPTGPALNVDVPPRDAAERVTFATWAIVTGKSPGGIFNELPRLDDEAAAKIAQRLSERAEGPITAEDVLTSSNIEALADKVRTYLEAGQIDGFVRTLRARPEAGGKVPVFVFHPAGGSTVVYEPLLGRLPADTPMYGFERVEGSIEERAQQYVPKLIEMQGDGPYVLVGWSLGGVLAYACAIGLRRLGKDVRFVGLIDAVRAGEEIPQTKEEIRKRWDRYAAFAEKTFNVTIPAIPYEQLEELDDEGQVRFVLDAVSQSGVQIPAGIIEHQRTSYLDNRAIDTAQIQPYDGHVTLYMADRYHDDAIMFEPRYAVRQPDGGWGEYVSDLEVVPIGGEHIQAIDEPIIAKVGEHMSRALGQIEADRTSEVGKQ

| SMILES | Percent Effect [%] |
| --- | --- |
| CC(C)CCC(=O)NC(C)c1nnc2n1CCCCC2 (stereo unspecified) | -2.75 |
| Cn1ccnc1CN1CC[C@@H]2[C@@H](CCC(=O)N2CCc2c[nH]cn2)C1 | -26.1 |
| CC(=O)N1CC[C@H]2OCC[C@@H](C(=O)Nc3cccnc3C)[C@H]2C1 | 5.14 |
| Cc1ccc(CNC(=O)NCCCn2nc3ccccn3c2=O)s1 | 96.8 |
| COC(=O)Nc1ccc(CNc2cncc(-n3cccn3)n2)cc1 | 25.1 |
| CC1(C)Cc2ccccc2-c2nc(NCCCO)[nH]c(=O)c21 | 62.7 |
| CNS(=O)(=O)c1csc(C(=O)N(C)Cc2sccc2C)c1 | -17.6 |
| Cn1cc(CN2C[C@@H](NC(=O)c3cscn3)[C@H]3OCCC[C@H]32)cn1 | -41.4 |
| NC(=O)N1CCCC(C(=O)N2CCN(c3nsc4ccccc34)CC2)C1 (stereo unspecified) | -37.1 |
| Cc1cc(CNC(=O)c2cnoc2C)c(C)o1 | 10.7 |
| CNC[C@H]1CC[C@H](c2cc(CN(C)C(=O)c3cnccn3)n(C)n2)CC1 | -6.04 |
| Cc1c[nH]c(C(=O)N2C[C@H]3CC[C@@H]2CN(Cc2cscn2)C3)n1 | -15.7 |
| NC(=O)CCSc1n[nH]c(-c2ccc3c(c2)CCC3)n1 | -2.85 |
| Cc1ccc2nc(C(=O)N(C)[C@@H]3CC[C@@H](N4CCCC4)[C@@H]3O)cn2c1 | 61.6 |
| O=C1CO[C@H]2CN(Cc3ccccc3Br)C[C@@H]2N1 | 5.27 |
| NC(=O)C1CCN(c2nc3nccc(-c4ccccc4)c3c(=O)[nH]2)CC1 | -5.28 |

| SMILES | Percent Effect [%] |
| --- | --- |
| CN(C)C(=O)CO[C@@H]1CC[C@H]2[C@H]1OCCN2C(=O)C1CCOCC1 | -1.73 |
| CC(C)c1n[nH]c(C(=O)Nc2cc[nH]n2)c1Br | -20 |
| O=C(C1CCCO1)N1C[C@@H]2CCN(c3cnccn3)C[C@@H]2C1 (stereo partly specified) | -10.1 |
| c1cc(CN2CCO[C@H]3[C@H](OCCN4CCCC4)CC[C@@H]32)ccn1 | -11.4 |
| CC(C)(CO)CNC(=O)c1cc(-c2cc[nH]n2)n2ccccc12 | 67.2 |
| CNC(=O)CC1CC2(CCN(c3ncccn3)CC2)c2ccccc21 (stereo unspecified) | -25.9 |
| Cc1cnn(CC2CCCN2Cc2cc(=O)n3cccc(C)c3n2)c1 (stereo unspecified) | -5.2 |
| CC(C)(NC(=O)c1ccc(-c2ccc(F)cc2)s1)C(N)=O | -17.8 |
| CCOCCN1CCN([C@@H]2c3ccccc3C3(CCNCC3)[C@H]2O)CC1 | 82.6 |
| CN1C(=O)C[C@@H]2[C@@H]1CCN2C(=O)c1ccc[nH]1 | -5.06 |
| CCOC(=O)[C@@H]1[C@@H](c2ccccc2)CN2CCN(C(C)=O)C[C@H]12 | 0.569 |
| CCC(CC)CN1C[C@@H]2OCCN(Cc3cnn(C)c3)[C@@H]2C1 | -3.42 |
| CN(C)C(=O)c1nc(-c2ccc(S(C)(=O)=O)cc2)c2cnccn12 | 9.33 |
| CC(NC(=O)NC1CC1)c1nc(-c2ccccc2)cs1 (stereo unspecified) | -2.19 |
| CC(C)c1nc2n(n1)CC(NCc1ncc(-c3ccccc3)o1)CC2 (stereo unspecified) | -14.9 |
